Reference: PubChem BioAssay (Tox21)
Records with an inconclusive call do not appear. The source made the active and inactive calls. Unless noted, calls follow the shape of the full dose curve.

Experiments:
[1] = Nuclear factor erythroid 2-related factor 2/antioxidant responsive element (Nrf2/ARE) small molecule agonists: qHTS cell viability counter screen in human keratinocytes (AID 1919968; active = well fitted curve in the direction sought with a large enough effect in the repeat runs; an effect the other way counts as inactive or inconclusive; also: nearly all actives have a fitted effect of over 55% in size)
Method in brief: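 KeratinoSens cells (HaCaT keratinocytes stably carrying an ARE-luciferase reporter) were seeded at 1,500 cells/well and rested 5 h at 37 C/5% CO2. They were then exposed to compounds in DMSO for 23 h. Viability was read by CellTiter-Fluor fluorescence after 1 h.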

[2] = Nuclear factor erythroid 2-related factor 2/antioxidant responsive element (Nrf2/ARE) small molecule agonists: luciferase reporter gene qHTS assay in human keratinocytes (AID 1919969); also: nearly all actives have a fitted effect of over 35% in size
[3] = molecular target: Gonadotropin-releasing hormone receptor (Homo sapiens) (UniProt P30968); test: Human gonadotropin-releasing hormone receptor (GnRHR) small molecule agonists, calcium flux assay in GnRHR-HEK293 cells (AID 1920063); also: nearly all actives have a fitted effect of over 35% in size
Sequence of Gonadotropin-releasing hormone receptor (Homo sapiens) (P30968 whole entry, looked up): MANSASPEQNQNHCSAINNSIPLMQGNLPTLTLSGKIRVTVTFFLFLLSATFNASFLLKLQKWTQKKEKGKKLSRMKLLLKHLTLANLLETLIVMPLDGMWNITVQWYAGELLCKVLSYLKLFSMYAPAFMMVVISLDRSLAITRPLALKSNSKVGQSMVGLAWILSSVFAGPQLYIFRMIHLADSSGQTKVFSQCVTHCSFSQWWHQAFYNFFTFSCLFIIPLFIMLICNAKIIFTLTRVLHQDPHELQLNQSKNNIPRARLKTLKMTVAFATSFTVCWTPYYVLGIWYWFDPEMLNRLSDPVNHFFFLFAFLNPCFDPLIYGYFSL
Method in brief: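 HEK293 cells stably expressing human GnRHR were plated 18 h at 37 °C, loaded with calcium dye 1 h at 37 °C, then given compound in agonist mode; fluorescence (Ex/Em 480/540) read kinetically for 3 min at 1 s intervals.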

[4] = molecular target: KiSS-1 receptor (Homo sapiens) (UniProt Q969F8); test: Human kisspeptin (KISS1R) small molecule agonists, calcium flux assay in KISS1R-HEK293 cells (AID 1920064; active = well fitted curve in the direction sought with a large enough effect in the repeat runs; an effect the other way counts as inactive or inconclusive)
Sequence of KiSS-1 receptor (Homo sapiens) (Q969F8 whole entry, looked up): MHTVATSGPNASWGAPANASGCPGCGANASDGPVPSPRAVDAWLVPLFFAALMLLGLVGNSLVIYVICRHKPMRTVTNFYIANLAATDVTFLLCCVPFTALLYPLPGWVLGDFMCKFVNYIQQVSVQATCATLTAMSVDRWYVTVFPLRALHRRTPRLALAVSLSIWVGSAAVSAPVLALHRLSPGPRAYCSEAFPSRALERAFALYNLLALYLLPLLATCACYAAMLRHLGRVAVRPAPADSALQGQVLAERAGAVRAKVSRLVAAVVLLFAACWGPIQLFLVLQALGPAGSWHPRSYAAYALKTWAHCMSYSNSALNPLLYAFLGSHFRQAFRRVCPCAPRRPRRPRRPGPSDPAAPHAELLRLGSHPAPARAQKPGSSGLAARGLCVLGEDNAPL
Method in brief: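 HEK293 cells stably expressing human KISS1R were plated 18 h at 37 °C, loaded with calcium dye for 1 h at 37 °C, then given compound by pin tool. Fluorescence (Ex/Em 480/540) was read kinetically for 3 min.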

[5] = G protein-coupled receptor (GPCR) small molecule agonists, calcium flux assay: HEK293 wild type cell line counter screen (AID 1920065)
Method in brief: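 Cells were plated and cultured 18 h at 37 C/5% CO2, then loaded with calcium dye for 1 h at 37 C. Compounds in DMSO were pin-transferred in agonist mode, and fluorescence (Ex/Em 480/540) was read kinetically for 3 min at 1 s intervals.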

[6] = p53 small molecule agonists, cell-based qHTS assay with rat liver microsomes (AID 1963578)
Method in brief: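 Quantitative HTS of the Tox21 10K library: p53RE-bla cells, rat liver microsomes plus NADPH at 0.5 mg/mL final each, 16 h at 37 C, beta-lactamase fluorescence detection.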

[7] = p53 small molecule agonists, cell-based qHTS assay with human liver microsomes: qHTS cell viability counter screen (AID 1963579); also: nearly all actives have a fitted effect of over 45% in size
Method in brief: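 Viability of p53RE-bla cells is measured as CellTiter-Glo luminescence following a 16 h, 37 C incubation with compound, liver microsomes from human donors and NADPH.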

[8] = p53 small molecule agonists, cell-based qHTS assay with rat liver microsomes: qHTS cell viability counter screen (AID 1963580); also: nearly all actives have a fitted effect of over 45% in size
Method in brief: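 p53RE-bla HCT-116 cells (4,000/well) rested 5 h at 37 C, then given Tox21 compounds in DMSO with rat liver microsomes (0.5 mg/mL final) plus NADPH (0.5 mg/mL final) for 16 h at 37 C. Viability read by CellTiter-Glo luminescence after 30 min at room temperature.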

[9] = p53 small molecule agonists, cell-based qHTS assay: qHTS cell viability counter screen (AID 1963581); also: nearly all actives have a fitted effect of over 45% in size
Method in brief: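 p53RE-bla HCT-116 cells were exposed to compounds for 16 h at 37 C; after the beta-lactamase FRET read in the same wells, CellTiter-Glo was added and luminescence (intracellular ATP) read after 30 min at room temperature.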

[10] = p53 small molecule agonists, cell-based qHTS assay (AID 1963582; active = well fitted activation curve with a large enough effect in the signal ratio in the repeat runs, not every such curve was filed as active; the % refers to the signal ratio)
Method in brief: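 p53RE-bla beta-lactamase reporter cells rested 5 h at 37 C/5% CO2, then received compounds in DMSO by pin transfer and were incubated 16 h at 37 C. LiveBLAzer B/G FRET substrate was loaded for 2 h at room temperature before fluorescence reading.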

[11] = molecular target: 5-hydroxytryptamine receptor 2A (Homo sapiens) (UniProt P28223); test: 5-hydroxytryptamine receptor 2A (HTR2A) small molecule agonists, cell-based qHTS assay (AID 1963587); also: nearly all actives have a fitted effect of over 30% in size
Sequence of 5-hydroxytryptamine receptor 2A (Homo sapiens) (P28223 whole entry, looked up): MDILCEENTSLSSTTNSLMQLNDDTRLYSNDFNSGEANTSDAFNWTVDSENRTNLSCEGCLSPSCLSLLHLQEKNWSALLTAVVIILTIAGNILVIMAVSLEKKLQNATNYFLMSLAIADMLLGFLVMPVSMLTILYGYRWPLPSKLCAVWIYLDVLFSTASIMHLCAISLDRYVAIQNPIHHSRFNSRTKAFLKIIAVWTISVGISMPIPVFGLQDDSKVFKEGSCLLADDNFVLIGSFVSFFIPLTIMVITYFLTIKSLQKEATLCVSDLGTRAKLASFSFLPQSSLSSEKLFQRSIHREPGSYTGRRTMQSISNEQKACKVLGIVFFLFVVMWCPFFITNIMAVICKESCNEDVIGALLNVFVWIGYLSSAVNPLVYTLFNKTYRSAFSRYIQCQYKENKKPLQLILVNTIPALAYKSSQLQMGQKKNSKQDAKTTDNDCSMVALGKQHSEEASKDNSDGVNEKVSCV
Method in brief: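 HTR2A-CHO cells, plated 18 h at 37 C/5% CO2, dye-loaded 1 h at 37 C; compounds in DMSO added by pin tool (agonist mode). Intracellular calcium flux read as kinetic fluorescence on FDSS over 2 min at 1 s intervals.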

[12] = molecular target: Muscarinic acetylcholine receptor M1 (Homo sapiens) (UniProt P11229); test: Cholinergic receptor muscarinic 1 (CHRM1) small molecule antagonists, cell-based qHTS assay (AID 1963588); also: nearly all actives have a fitted effect of over 40% in size
Sequence of Muscarinic acetylcholine receptor M1 (Homo sapiens) (P11229 whole entry, looked up): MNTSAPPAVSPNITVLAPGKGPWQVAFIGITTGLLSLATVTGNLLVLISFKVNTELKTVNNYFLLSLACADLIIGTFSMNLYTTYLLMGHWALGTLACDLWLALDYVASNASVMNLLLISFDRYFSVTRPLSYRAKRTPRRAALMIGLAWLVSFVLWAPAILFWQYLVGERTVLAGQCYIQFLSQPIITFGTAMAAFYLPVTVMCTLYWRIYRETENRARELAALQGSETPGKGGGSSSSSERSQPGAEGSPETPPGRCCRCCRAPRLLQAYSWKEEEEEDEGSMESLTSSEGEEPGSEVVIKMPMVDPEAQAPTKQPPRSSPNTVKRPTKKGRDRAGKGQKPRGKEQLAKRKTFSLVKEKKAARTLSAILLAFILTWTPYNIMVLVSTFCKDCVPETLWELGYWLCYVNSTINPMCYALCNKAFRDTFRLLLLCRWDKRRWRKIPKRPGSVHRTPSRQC
Method in brief: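 CHRM1-CHO calcium-flux assay, antagonist mode. Cells were seeded 18 h, dye-loaded 1 h at 37 C and given compound for 5 min at RT, then acetylcholine was added at 50nM. FDSS fluorescence was read 3 min; 15 concentrations, three runs.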

[13] = molecular target: Muscarinic acetylcholine receptor M1 (Homo sapiens) (UniProt P11229); test: Cholinergic receptor muscarinic 1 (CHRM1) small molecule agonists, cell-based qHTS assay (AID 1963589); also: nearly all actives have a fitted effect of over 35% in size
Method in brief: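 CHO cells stably expressing human CHRM1, seeded 18 h at 37 C/5% CO2, dye-loaded 1 h at 37 C, then given compound in agonist mode; intracellular calcium fluorescence read kinetically at 1 s intervals. Fifteen concentrations, three independent runs.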

[14] = cAMP Responsive Elements (CRE) small molecule antagonists, cell-based qHTS assay (AID 1963591; active = well fitted inhibition curve with a large enough effect in the signal ratio in the repeat runs, not every such curve was filed as active; the % refers to the signal ratio)
Method in brief: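 CRE-bla HEK293T cells were plated 18 h at 37 °C/5% CO2, pinned with compound in DMSO, then stimulated with NKH477 at 0.25 uM final for 3 h. LiveBLAzer B/G FRET substrate was added and plates incubated 2 h at room temperature.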

[15] = molecular target: D(2) dopamine receptor (Homo sapiens) (UniProt P14416); test: Dopamine D2 receptor (DRD2) small molecule agonists, cell-based qHTS assay (AID 1963594); also: nearly all actives have a fitted effect of over 35% in size
Sequence of D(2) dopamine receptor (Homo sapiens) (P14416 whole entry, looked up): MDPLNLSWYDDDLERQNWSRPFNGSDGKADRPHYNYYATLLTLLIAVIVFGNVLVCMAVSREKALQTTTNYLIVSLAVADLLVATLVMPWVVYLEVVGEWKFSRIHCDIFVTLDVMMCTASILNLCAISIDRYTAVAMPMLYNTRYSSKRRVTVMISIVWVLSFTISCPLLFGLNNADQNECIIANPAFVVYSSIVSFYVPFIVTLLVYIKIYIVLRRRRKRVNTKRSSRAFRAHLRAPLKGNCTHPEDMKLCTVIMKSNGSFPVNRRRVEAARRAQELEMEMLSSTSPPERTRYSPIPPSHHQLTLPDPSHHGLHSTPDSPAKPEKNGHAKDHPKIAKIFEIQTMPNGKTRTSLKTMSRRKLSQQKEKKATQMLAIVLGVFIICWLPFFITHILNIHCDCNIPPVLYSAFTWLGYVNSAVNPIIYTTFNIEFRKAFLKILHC
Method in brief: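 HEK293 cells stably expressing DRD2 were cultured 24 h at 37 C, then given Ro20-1724 (0.1 mM final) and compounds for 10 min at room temperature. NKH477 (200nM) was then added for 30 min. cAMP was read by HTRF.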

[16] = molecular target: D(2) dopamine receptor (Homo sapiens) (UniProt P14416); test: Dopamine D2 receptor (DRD2) small molecule antagonists, cell-based qHTS assay (AID 1963595; active = well fitted inhibition curve with a large enough effect in the signal ratio in the repeat runs, with a control signal flat; the % refers to the signal ratio)
Method in brief: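 Stable D2 receptor HEK293 line, 24 h after seeding. Compound preincubated 10 min, then quinpirole (12 nM) with forskolin analogue NKH477 (200 nM), 30 min, room temperature. Detection by time-resolved FRET of cAMP.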

[17] = molecular target: 5-hydroxytryptamine receptor 2A (Homo sapiens) (UniProt P28223); test: 5-hydroxytryptamine receptor 2A (HTR2A) small molecule antagonists, cell-based qHTS assay (AID 1963586); also: nearly all actives have a fitted effect of over 45% in size
Method in brief: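 Antagonist-mode intracellular calcium assay: DOI (4 nM) added after 5 min compound pre-incubation at room temperature to dye-loaded HTR2A-CHO cells. Fluorescence followed for 3 min, sampled every second.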

[18] = cAMP Responsive Elements (CRE) small molecule agonists, cell-based qHTS assay (AID 1963590)
Method in brief: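 CRE-bla HEK 293T cells in DMEM with 10% dialyzed FBS, NEAA, pyruvate and 25 mM HEPES were plated 18 h at 37 C/5% CO2, then exposed to compounds in DMSO for 3 h before LiveBLAzer B/G FRET substrate addition.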

[19] = molecular target: Beta-2 adrenergic receptor (Homo sapiens) (UniProt P07550); test: Adrenergic beta2 receptor (ADRB2) small molecule antagonists, cell-based qHTS assay (AID 1963592); also: series mostly up to about 92 µM; nearly all actives have a fitted effect of over 50% in size
Sequence of Beta-2 adrenergic receptor (Homo sapiens) (P07550 whole entry, looked up): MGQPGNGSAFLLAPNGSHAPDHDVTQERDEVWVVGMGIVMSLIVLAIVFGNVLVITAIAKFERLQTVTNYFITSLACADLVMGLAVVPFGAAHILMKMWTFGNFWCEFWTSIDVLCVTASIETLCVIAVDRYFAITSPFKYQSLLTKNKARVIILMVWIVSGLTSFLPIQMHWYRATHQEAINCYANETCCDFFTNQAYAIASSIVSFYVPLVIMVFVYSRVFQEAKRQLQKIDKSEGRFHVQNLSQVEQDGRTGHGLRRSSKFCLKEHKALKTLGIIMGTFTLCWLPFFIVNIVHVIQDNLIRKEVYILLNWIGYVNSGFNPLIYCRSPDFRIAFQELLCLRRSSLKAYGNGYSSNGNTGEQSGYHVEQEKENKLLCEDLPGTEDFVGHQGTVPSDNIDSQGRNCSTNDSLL
Method in brief: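 Cells (CHO, stable ADRB2 overexpression) incubated 18-20hr at 37C; compounds added from DMSO; agonist mix (1nM isoproterenol, 100uM IBMX, 25uM Ro-20-1724) added; 0.5hr RT; d2-cAMP and anti-cAMP-cryptate added; 1hr RT; 665/615 nm read.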

[20] = molecular target: Beta-2 adrenergic receptor (Homo sapiens) (UniProt P07550); test: Adrenergic beta2 receptor (ADRB2) small molecule agonists, cell-based qHTS assay (AID 1963593);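 also: CHO cells stably overexpressing human ADRB2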
Method in brief: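 CHO cells stably over-expressing ADRB2 were plated overnight at 37C, then dosed with compounds plus a stimulation mix containing 100uM IBMX and 25uM Ro-20-1724 for 0.5hr at room temperature. cAMP was measured by HTRF competition, 1hr.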

Measured: Potency

CCn1c(=O)c2c(nc(/C=C/c3ccc(OC)c(OC)c3)n2C)n(CC)c1=O
inactive: [1] | [2] | [3] | [4] | [5] | [6] | [7] | [8] | [9] | [10] | [11] | [12] | [13] | [14] | [15] | [16]

CCn1nc(C)c2c1C(=O)NCC(c1ccc(O)cc1)=N2
inactive: [1] | [2] | [3] | [4] | [5] | [6] | [7] | [8] | [9] | [10] | [17] | [11] | [12] | [13] | [18] | [19] | [20] | [15]

CC(C)C(C)(C)C(C)(C)C(C)(C)S
inactive: [1] | [2] | [3] | [4] | [5] | [6] | [7] | [8] | [9] | [10] | [11] | [13] | [18] | [14]

CC(COc1ccccc1)NN (stereo not drawn)
inactive: [1] | [2] | [3] | [4] | [5] | [6] | [7] | [8] | [9] | [17] | [11] | [12] | [13] | [18] | [19] | [15] | [16]

COCCOc1cc2cc(C(=O)NC3CCN(C(C)C)CC3)n(CC(=O)Nc3ccc(Cl)cn3)c2cn1
inactive: [1] | [2] | [3] | [4] | [5] | [6] | [7] | [8] | [9] | [10] | [17] | [11] | [12] | [13] | [18] | [19] | [20] | [16]

CCCCCC1Nc2cc(C(F)(F)F)c(S(N)(=O)=O)cc2S(=O)(=O)N1 (stereo not drawn)
inactive: [1] | [2] | [3] | [4] | [5] | [6] | [7] | [8] | [9] | [10] | [11] | [12] | [13] | [19] | [20] | [15] | [16]

O=C1NCCN1
inactive: [1] | [2] | [3] | [4] | [5] | [6] | [7] | [8] | [9] | [10] | [17] | [11] | [12] | [18] | [14] | [19] | [15] | [16]
